# PubChem BioAssay
# Activity calls are given as the source filed them.
# Tests used:
# [1] = biological target: Albumin (Bos taurus) (UniProt P02769); test: compounds binding labelled BSA control protein – biochemical, small-molecule microarray, Alexa647 label, 635/667 nm fluorescence, artefact control for SMM control protein annotation, profiling panel (AID 1118); conditions: BSA-A647 binding, fluorescence 635 nm, higher = more signal;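 further: score merges 667 nm emission intensity and signal-to-noise per printed compound spot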
# Albumin (Bos taurus), sequence (P02769 whole entry, looked up): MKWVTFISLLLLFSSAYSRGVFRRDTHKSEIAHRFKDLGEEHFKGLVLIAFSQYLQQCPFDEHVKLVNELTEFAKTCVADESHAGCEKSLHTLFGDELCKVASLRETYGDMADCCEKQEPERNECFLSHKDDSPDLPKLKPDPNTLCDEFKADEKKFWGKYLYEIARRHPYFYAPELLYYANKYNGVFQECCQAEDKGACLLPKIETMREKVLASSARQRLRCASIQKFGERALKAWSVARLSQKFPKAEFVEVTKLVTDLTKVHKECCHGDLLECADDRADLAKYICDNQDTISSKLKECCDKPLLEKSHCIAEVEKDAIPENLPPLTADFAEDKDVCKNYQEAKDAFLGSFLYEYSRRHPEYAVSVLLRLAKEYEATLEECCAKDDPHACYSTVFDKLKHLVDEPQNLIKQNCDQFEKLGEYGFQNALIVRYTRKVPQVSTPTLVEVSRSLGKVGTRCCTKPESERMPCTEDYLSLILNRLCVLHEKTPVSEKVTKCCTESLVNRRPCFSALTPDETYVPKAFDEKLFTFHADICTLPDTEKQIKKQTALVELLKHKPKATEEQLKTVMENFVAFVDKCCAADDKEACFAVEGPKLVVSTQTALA
# [2] = probe aXIP binding to arrayed compounds – biochemical, NeuroSMM set, 635/667 nm fluorescence, primary screen (AID 1119); conditions: small-molecule microarray, higher = more signal, called active from +8 up or from −8 down;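 further: probe is the protein aXip251-270 applied at 1 µg/mL to compound-printed slides; binding of probe to printed compounds measured as 667 nm fluorescence plus signal to noise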
# [3] = probe aNOTCH3 binding on compound microarray – biochemical, small-molecule microarray, 635/667 nm fluorescence, primary screen (AID 1120); conditions: higher = more signal;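 further: probe is a biotin-tagged antibody raised against NOTCH3 rather than NOTCH3 protein; score merges spot fluorescence near 667 nm with spot signal to noise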
# [4] = probe aNOTCH2 binding on compound microarray – biochemical, small-molecule microarray, 635/667 nm fluorescence, primary screen (AID 1121); conditions: higher = more signal;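 further: score merges feature fluorescence read at 667 nm with its signal to noise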
# [5] = biological target: Carbonic anhydrase 2 (Homo sapiens) (UniProt P00918); test: compounds binding carbonic anhydrase 2 – biochemical, small-molecule microarray, Alexa647-labelled CAII, profiling panel (AID 1122); conditions: CAII-A647 binding fluorescence, higher = more signal
# [6] = COS7 lysate on small-molecule microarray, probe aHis, 635 nm (AID 1123); conditions: COS7 cell lysate, fluorescence, higher = more signal;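 further: z-score combines 667nm fluorescence intensity with signal-to-noise per printed compound spot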
# [7] = probe aLAP1 signal on lysate-treated microarray – cell lysate, small-molecule microarray, COS7 lysate, primary screen (AID 1124); conditions: probe aLAP1, fluorescence, higher = more signal;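 further: lysate comes from COS7 cells expressing LAP1 and is applied at 0.3 µg/mL; score merges spot fluorescence near 667 nm with signal-to-noise over triplicate slides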
# [8] = tested on: Sam68 (KHDRBS1); test: compounds binding KHDRBS1 protein – biochemical, small-molecule microarray, 635 nm fluorescence, primary screen (AID 1125); conditions: higher = more signal;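 further: score merges 667 nm channel intensity with signal to noise over triplicate slides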
# [9] = tested on: Chordin-like protein 2 (CHRDL2); test: compounds binding chordin-like 2 – biochemical, small-molecule microarray, 635 nm fluorescence, primary screen (AID 1126); conditions: fluorescence 635 nm, higher = more signal;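 further: printed compound slides probed with Chrdl2 protein at 4 µg/mL for 1 h at 4 C; score merges 667 nm emission intensity with signal to noise over three replicate slides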
# [10] = biological target: Concanavalin-A (Canavalia ensiformis) (UniProt P02866); test: compounds binding concanavalin A lectin – biochemical, small-molecule microarray, Alexa647 label, 635 nm, artefact control for SMM control protein annotation, primary screen (AID 1127); conditions: ConA-A647 binding fluorescence, higher = more signal;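 further: z combines 667 nm emission intensity with signal-to-noise across three replicate slides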
# Concanavalin-A (Canavalia ensiformis), sequence (P02866 whole entry, looked up): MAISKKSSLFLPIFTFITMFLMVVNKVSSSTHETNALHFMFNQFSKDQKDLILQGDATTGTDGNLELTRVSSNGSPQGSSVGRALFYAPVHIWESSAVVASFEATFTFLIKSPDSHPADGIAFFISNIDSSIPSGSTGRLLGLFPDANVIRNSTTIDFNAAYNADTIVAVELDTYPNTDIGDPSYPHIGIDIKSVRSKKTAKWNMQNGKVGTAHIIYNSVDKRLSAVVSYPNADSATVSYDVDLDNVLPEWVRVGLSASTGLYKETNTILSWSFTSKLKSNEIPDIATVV
# [11] = compounds binding Alexa647 anti-His antibody – biochemical, small-molecule microarray, 635 nm fluorescence, artefact control for SMM control protein annotation, primary screen (AID 1128); conditions: higher = more signal;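 further: score merges feature fluorescence with signal-to-noise for each printed compound spot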
# [12] = tested on: Human papillomavirus type 1a E7 protein (residues 1-88); test: HPV1a E7 small-molecule binders, primary screen, biochemical, small-molecule microarray, residues 1-88, 635 nm (AID 1129); conditions: small-molecule microarray binding, fluorescence 635 nm; higher = more signal
# [13] = biological target: Focal adhesion kinase 1 (Homo sapiens) (UniProt Q05397); test: PTK2 protein binding on printed compound slides – biochemical, small-molecule microarray, 635/667 nm fluorescence, BSA, DTT, primary screen (AID 1130); conditions: 635 nm fluorescence, higher = more signal;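 further: composite of spot emission at 667 nm and signal to noise over triplicate slides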
# Focal adhesion kinase 1 (Homo sapiens), sequence (Q05397 whole entry, looked up): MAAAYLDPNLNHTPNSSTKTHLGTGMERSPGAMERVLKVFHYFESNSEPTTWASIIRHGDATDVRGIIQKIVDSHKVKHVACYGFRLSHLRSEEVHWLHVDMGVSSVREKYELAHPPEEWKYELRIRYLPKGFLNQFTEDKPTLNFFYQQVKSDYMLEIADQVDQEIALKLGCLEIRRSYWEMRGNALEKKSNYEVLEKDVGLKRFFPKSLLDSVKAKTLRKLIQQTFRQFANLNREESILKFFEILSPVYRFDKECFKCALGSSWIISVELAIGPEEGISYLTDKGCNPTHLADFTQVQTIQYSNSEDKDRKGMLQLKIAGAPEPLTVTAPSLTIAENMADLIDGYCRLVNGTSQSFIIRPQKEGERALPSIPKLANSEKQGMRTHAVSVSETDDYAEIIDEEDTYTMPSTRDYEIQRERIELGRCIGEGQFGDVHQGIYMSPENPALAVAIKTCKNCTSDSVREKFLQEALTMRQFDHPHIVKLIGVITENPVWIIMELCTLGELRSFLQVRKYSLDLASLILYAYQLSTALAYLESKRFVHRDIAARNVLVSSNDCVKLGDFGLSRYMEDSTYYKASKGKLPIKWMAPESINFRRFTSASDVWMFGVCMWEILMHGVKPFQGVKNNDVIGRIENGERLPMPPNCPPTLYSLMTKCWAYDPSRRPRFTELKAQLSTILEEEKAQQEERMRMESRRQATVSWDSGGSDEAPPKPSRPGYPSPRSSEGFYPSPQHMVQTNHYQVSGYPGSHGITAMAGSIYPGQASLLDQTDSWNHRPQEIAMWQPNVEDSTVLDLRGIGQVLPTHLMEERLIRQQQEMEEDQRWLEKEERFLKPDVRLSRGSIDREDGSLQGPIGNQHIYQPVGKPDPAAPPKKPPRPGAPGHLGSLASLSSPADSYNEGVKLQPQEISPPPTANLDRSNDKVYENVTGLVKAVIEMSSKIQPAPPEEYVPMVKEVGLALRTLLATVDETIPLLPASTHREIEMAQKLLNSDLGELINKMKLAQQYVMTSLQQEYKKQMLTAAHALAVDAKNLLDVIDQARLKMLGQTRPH
# [14] = tested on: Fibrinogen (Alexa647-labelled); test: Alexa647-fibrinogen binding to printed small molecules – biochemical, small-molecule microarray, 635/667 nm fluorescence, artefact control for SMM control-protein annotation, profiling panel (AID 1131); conditions: fibrinogen-A647 binding fluorescence, higher = more signal;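 further: z-score merges 667 nm fluorescence with per-spot signal-to-noise over triplicate slides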
# [15] = biological target: Follistatin (Homo sapiens) (UniProt P19883); test: FST protein binding to printed compounds – biochemical, small-molecule microarray, 635/667 nm fluorescence, primary screen (AID 1132); conditions: 635 nm fluorescence, higher = more signal
# Follistatin (Homo sapiens), sequence (P19883 whole entry, looked up): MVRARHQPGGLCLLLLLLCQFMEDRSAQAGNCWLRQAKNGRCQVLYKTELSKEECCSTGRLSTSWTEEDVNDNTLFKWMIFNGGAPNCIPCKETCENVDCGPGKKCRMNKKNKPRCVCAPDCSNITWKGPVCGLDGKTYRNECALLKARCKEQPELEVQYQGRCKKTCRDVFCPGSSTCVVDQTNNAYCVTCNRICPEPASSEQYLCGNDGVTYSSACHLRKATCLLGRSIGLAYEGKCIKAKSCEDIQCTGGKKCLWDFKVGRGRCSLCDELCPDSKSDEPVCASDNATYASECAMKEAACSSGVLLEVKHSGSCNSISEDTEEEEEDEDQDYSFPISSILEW
# [16] = biological target: Fibroblast growth factor 2 (Homo sapiens) (UniProt P09038); test: basic fibroblast growth factor binding to printed compounds – biochemical, small-molecule microarray, 635/667 nm fluorescence, primary screen (AID 1133); conditions: FGF2, fluorescence 635/667, higher = more signal
# Fibroblast growth factor 2 (Homo sapiens), sequence (P09038 whole entry, looked up): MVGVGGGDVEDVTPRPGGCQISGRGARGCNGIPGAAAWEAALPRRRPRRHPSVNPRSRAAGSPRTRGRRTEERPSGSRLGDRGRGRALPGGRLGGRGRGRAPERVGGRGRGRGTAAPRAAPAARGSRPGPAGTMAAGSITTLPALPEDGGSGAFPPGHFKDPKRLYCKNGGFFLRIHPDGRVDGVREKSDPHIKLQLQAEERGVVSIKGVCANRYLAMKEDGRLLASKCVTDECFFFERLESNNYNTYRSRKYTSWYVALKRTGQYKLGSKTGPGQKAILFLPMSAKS
# [17] = JC-1 mitochondrial potential readout, lung cancer cells – cell-based, A549, JC-1 fluorescence, basal, 24 h, 100 nL, profiling panel (AID 1138); conditions: higher = more signal;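 further: A549 lung adenocarcinoma cells under basal conditions with no added stimulus; test concentration not given here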
# [18] = tested on: Lefty1; test: Lefty1 protein binding to printed compounds – biochemical, small-molecule microarray, 635/667 nm fluorescence, primary screen (AID 1139); conditions: fluorescence 635/667, higher = more signal
# [19] = tested on: wheat germ agglutinin (Triticum aestivum), Alexa647-labelled; test: Alexa647-WGA lectin binding to printed small molecules – biochemical, small-molecule microarray, 635/667 nm fluorescence, artefact control for SMM control-protein annotation, profiling panel (AID 1140); conditions: WGA-A647 binding, 635 nm fluorescence, higher = more signal;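 further: score merges 667 nm feature emission with signal to noise over triplicate slides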
# [20] = biological target: Luciferin 4-monooxygenase (Photinus pyralis) (UniProt P08659); test: inhibition of purified Photinus pyralis luciferase – biochemical, luminescence, purified enzyme, 2006 set, primary screen (AID 1141); conditions: purified firefly luciferase, SteadyGlo luminescence, 30 min; higher = more signal, called active from +8 up or from −8 down;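 further: cell-free assay with purified firefly luciferase at 100 ng per well in PBS; test concentration not given here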
# Luciferin 4-monooxygenase (Photinus pyralis), sequence (P08659 whole entry, looked up): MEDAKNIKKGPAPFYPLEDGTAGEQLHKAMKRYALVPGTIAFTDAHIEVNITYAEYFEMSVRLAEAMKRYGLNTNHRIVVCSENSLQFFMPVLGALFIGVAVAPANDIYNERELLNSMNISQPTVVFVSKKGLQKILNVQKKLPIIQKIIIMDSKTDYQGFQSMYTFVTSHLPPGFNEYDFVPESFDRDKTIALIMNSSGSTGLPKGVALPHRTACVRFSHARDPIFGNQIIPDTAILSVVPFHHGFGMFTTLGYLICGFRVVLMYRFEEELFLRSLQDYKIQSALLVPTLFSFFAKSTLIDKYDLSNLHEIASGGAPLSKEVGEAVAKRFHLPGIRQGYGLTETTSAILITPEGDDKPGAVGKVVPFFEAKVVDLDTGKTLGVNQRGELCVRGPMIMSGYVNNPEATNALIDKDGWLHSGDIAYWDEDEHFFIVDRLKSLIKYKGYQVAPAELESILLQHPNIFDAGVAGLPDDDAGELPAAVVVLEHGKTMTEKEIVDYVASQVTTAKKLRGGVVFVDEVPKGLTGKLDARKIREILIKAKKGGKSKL
Structure (SMILES),composite z-score [1],composite Z-score [2],composite z-score [3],composite z-score [4],composite z-score [5],composite z-score [6],composite z-score [7],composite z-score [8],composite z-score [9],composite z-score [10],composite z-score [11],composite z-score [12],composite z-score [13],composite z-score [14],composite z-score [15],composite z-score [16],z-score [17],composite z-score [18],composite z-score [19],z-score [20]
COCCOC(=O)N1C(=O)[C@@]2(c3ccccc31)[C@H](C(=O)N1CCc3cc(OC)c(OC)cc3C1)[C@H]1C(=O)O[C@H](c3ccccc3)[C@H](c3ccccc3)N1[C@@H]2c1ccc(OCCO)cc1,0.843,-0.386 (inactive),-0.0343,-0.0903,0.486,2.59,0.953,1.32,0.417,1.09,2.67,1.22,0.789,0.896,1.25,1.1,-0.382,0.492,0.722,-1.76 (inactive)
CC(C)N1C(=O)C[C@@](C(=O)NCC(F)(F)F)(c2ccc([N+](=O)[O-])cc2)[C@H]1c1ccc(CO)cc1,0.0344,0.447 (inactive),-0.0636,-0.173,0.662,1.22,-0.0253,0.933,-0.035,0.688,-0.203,0.38,0.611,0.0938,0.409,-0.432,-0.279,0.343,0.351,1.58 (inactive)
C=C(C)[C@@H]1CC=C(C(O)C2C=CC3C(=O)N(c4ccccc4)C(=O)C3N2Nc2ccccc2)CC1 (stereo not given in full),0.889,0.788 (inactive),0.75,0.405,0.879,2.84,0.736,1.3,0.543,1.13,0.858,1.24,0.0294,0.982,1.22,0.001,-0.369,0.226,1.32,-1.24 (inactive)
C[N+](C)(C)CCCCNC(=O)[C@H]1C[C@H]2C(=O)N3CCC[C@H]3C(=O)N2[C@H]1c1cccc(OCCO)c1,-1.75,-0.166 (inactive),-0.0663,-0.0942,0.73,0.647,0.815,-0.531,1.3,-0.303,3.3,-1.41,-0.444,-0.944,1.43,1.41,-0.613,0.974,-1.48,-0.677 (inactive)
CCc1cccc(NC(=O)O[C@H]2[C@H](OC(=O)Nc3ccccc3-c3ccccc3)[C@@H](OC(=O)Nc3ccccc3-c3ccccc3)[C@@H](OC)O[C@@H]2CO)c1,0.81,0.237 (inactive),0.13,-0.0238,0.704,2.8,0.219,1.3,-0.229,1.07,2.04,1.31,0.69,1.02,1.02,0.179,-1.12,0.345,1.08,0.532 (inactive)
C[C@@]1([C@@H](NC(=O)c2ccc(-c3ccccc3)cc2)c2ccc(Cl)cc2)C[C@H]1C1CCCCC1,0.688,-0.286 (inactive),0.305,-0.0527,0.302,2.21,0.0789,1.29,-0.564,1.01,2.1,1.15,0.473,0.869,0.663,-0.246,0.532,0.112,0.695,0.321 (inactive)
C=C(/C(=C/C[C@H](OC(C)=O)c1ccc(CO)o1)c1cc(C(=O)OC)ccc1OC)C(C)C,0.222,0.72 (inactive),-0.0328,-0.148,0.646,0.356,-0.185,0.271,-0.649,-0.237,-0.978,-0.184,-0.0384,-1.25,0.467,0.539,-0.483,0.864,-1.24,-1.33 (inactive)
CN(C)CCCCCCNC(=O)[C@H]1C[C@H]2C(=O)N[C@@H](CCCCN)C(=O)N2[C@H]1c1cccc(OCCO)c1,0.733,5.67 (inactive),1.95,0.986,0.773,4.1,0.952,1.33,1.46,1.25,3.31,1.35,3.91,0.977,1.54,0.844,0.332,1.41,1.64,-0.485 (inactive)
CCOC(=O)[C@H]1C/C=C/C[C@H](C(=O)OCC)C(=O)O[C@H]2[C@@H](OC)O[C@H](CO)[C@@H](OC(=O)c3c(OC)cccc3OC)[C@@H]2OC1=O,0.0961,0.338 (inactive),0.275,-0.108,0.512,1.66,0.47,1.26,0.83,0.932,0.0181,1.12,0.523,0.661,0.706,0.418,-0.927,0.639,0.0697,-0.335 (inactive)
NC(=O)NCC#Cc1ccc2c(c1)[C@]1(C(=O)N2)[C@H](c2ccc(O)cc2)N2[C@H](c3ccccc3)[C@H](c3ccccc3)OC(=O)[C@H]2[C@@H]1C(=O)O,0.43,0.619 (inactive),-0.725,-0.281,0.241,0.547,-0.0085,-0.0756,-1.43,0.411,0.948,-0.404,-0.415,-0.159,-0.386,-0.912,-0.61,-0.283,-0.142,0.323 (inactive)
C=CCNC(=O)[C@@H]1[C@H]2C(=O)O[C@H](c3ccccc3)[C@H](c3ccccc3)N2[C@H](c2ccc(O)cc2)[C@@]12C(=O)N(C(=O)OCCOC)c1ccc(C#CCNC(N)=O)cc12,0.803,0.797 (inactive),-0.0247,-0.0393,0.552,0.737,0.731,1.16,0.155,1.1,0.2,1.16,1.23,0.746,1.18,1.45,-0.564,1.03,0.834,-1.43 (inactive)
